Experimental findings from the OligoGym collection are described below.
Also: reference of the scale not given here.

The first assay deals with P2RX3. Description: pooled miR-30 sensor sort-seq; sequence = guide strand. The following applies: shRNA.
As to TACCTGGTAAGCCTTCTCGTGC, the sensor-assay potency score (higher = more potent) is -1.6. In the case of TTGATGATCCCGATGGTCCAGC, the sensor-assay potency score (higher = more potent) was -0.677. Same read-out and setting: as for TTGAACTTGCCAGCATTCCCGT, the figure is -1.02; as for TTTCTCAGAAACGCTGTCGAGC, -0.254; as for TTCACAACCACCGACTTGGTGG, -0.566.

Consider TCAGTAACAATCATCTTGGTGA, for which the sensor-assay potency score (higher = more potent) came out at 0.681.

For a further assay, the target named is P2RY12. The description is as above. The settings on record: shRNA.
In the case of TTAACTTAGTTGCTTCTTCGTC, the sensor-assay potency score (higher = more potent) was -0.236. As for TTATTATTAACTTAGTTGCTTC, the sensor-assay potency score (higher = more potent) is -0.642. On the same count and under the same terms, as for TAATTTACTATTTCATGCCAGA, the figure is -0.703; as for TTATTAACTTAGTTGCTTCTTC, 0.717; as for TTCTTGTCTCTCGGCTGCCTGT, -1.33. TTTCATGCCAGACTAGACCGAA yielded a sensor-assay potency score (higher = more potent) of -0.342. Regarding TTGACGTTCACCTTTTTCCTGG, the sensor-assay potency score (higher = more potent) is 0.386. ATTTGGGTCACCACCATCCTGT registered a sensor-assay potency score (higher = more potent) of -0.843.

TTCACATTCTTGTCTCTCGGCT gave a sensor-assay potency score (higher = more potent) of -0.666.

Consider TAAAGTTTGATTTACTCCGGAT, for which the sensor-assay potency score (higher = more potent) was -0.511. On to TAATATTTTTACTTAGCGCTTT, for which the sensor-assay potency score (higher = more potent) worked out at 0.117.

Sequence TTAACCACAGAGTGCTCTCTTT returned a sensor-assay potency score (higher = more potent) of -0.668.

The target in the next assay is P2RY4. The assay is described as above. The settings on record: shRNA.
For TAGGAGTAGAGCAGCTACTGTC, the sensor-assay potency score (higher = more potent) was -0.823.

In turn, TTGAAATCCTCATCAAACCAAC registered a sensor-assay potency score (higher = more potent) of -1.03. Sequence TGAACTTGAAATCCTCATCAAA had a sensor-assay potency score (higher = more potent) of -1.05. For TTGACAATGTTCAGTACTCGGC, the sensor-assay potency score (higher = more potent) was -0.264. TAGCAAACAAGAGTGACCAGGC showed a sensor-assay potency score (higher = more potent) of 0.861. Regarding TAGCGGTGCACGCTGATGCAGG, the sensor-assay potency score (higher = more potent) is -1.24.

The sequence AGTAGAGCAGCTACTGTCCTGG returned a sensor-assay potency score (higher = more potent) of -1.37. For TTCCAATAGAAAAGAAAGCGGA, the sensor-assay potency score (higher = more potent) is -0.289. As to ATAGCAAACAAGAGTGACCAGG, the sensor-assay potency score (higher = more potent) is -0.888. Regarding TAGAGCACAGGATCCAGGCAGC, the sensor-assay potency score (higher = more potent) is -0.928. Consider AAGACGACTGTGCAGAGCCTGG, for which the sensor-assay potency score (higher = more potent) is -1.35. Sequence TAGAGCAGCTACTGTCCTGGGG gave a sensor-assay potency score (higher = more potent) of 0.0671.

The target of another assay is P2RY6. The description is as above. The settings on record: shRNA.
In turn, TTTTGTGAGCACCTTAATGTGG had a sensor-assay potency score (higher = more potent) of -0.636.

Consider TAGCGCTGGAAGCTGATGCAGG, for which the sensor-assay potency score (higher = more potent) is -0.775. TTGGGCATAGTTGTAGATGAGC had a sensor-assay potency score (higher = more potent) of -1.06.

ATAGTTGTAGATGAGCAGGGGC showed a sensor-assay potency score (higher = more potent) of 0.421. The sequence TTCTGTAGGAGCTCATGTGGTC showed a sensor-assay potency score (higher = more potent) of -0.257. On to TTGGTGAGCTTCTGGGTCCTGT, for which the sensor-assay potency score (higher = more potent) was -0.191. Turning to TTGGCATAGAAGAGGAAGCGGA, the sensor-assay potency score (higher = more potent) was -1. In turn, AGTTGCTTGAAGTTCTCGCGGT gave a sensor-assay potency score (higher = more potent) of -0.308. Take TTCTCGCGGTAGACACAGGTGG: the sensor-assay potency score (higher = more potent) is -0.894.

With TCGCGGTAGACACAGGTGGTGG, the sensor-assay potency score (higher = more potent) is -1.81.
